# Inconclusive results are not listed. A number with no mark means an inactive call. The source made the active and inactive calls. Unless noted, calls come from the whole dose curve; as a rule, active = well fitted inhibition curve with a large enough effect; inconclusive = small, poorly fitted or top-dose-only effect; inactive = no such curve, though single readings can be large or run the other way.
# Tested on: not listed separately
# Assay: Natriuretic polypeptide receptor (hNpr1) antagonism - Pilot counterscreen GloSensor control cell line (AID 1347045; calls by dose curve; note: potency is the fitted concentration of half-maximal effect; for activity change, negative = inhibition: % is set by controls: 0 for no effect and ±100 for the full control effect)
# Details: HEK293 cGMP GloSensor cells, SNP-stimulated luminescence, 20 min; series mostly up to 38.3 µM; activity change, negative = inhibition: at the top concentration
# In short: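 This counterscreen uses HEK293 cells expressing the GIP/pGS-40F cGMP biosensor. Compound-treated cells are challenged with 50 uM sodium nitroprusside, and the luciferase signal is compared before and after stimulation.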
Structure (SMILES),"activity change, negative = inhibition [%]",Potency
O=C1NCC2(CCN(CCc3ccccc3)CC2)O1,-1.18,
C[N+](C)(C)CCCCCC[N+](C)(C)C,,inactive
O=c1c(-c2ccc(O)cc2)coc2cc(O)ccc12,-11.5,
Clc1ccc(Cn2c(CN3CCCC3)nc3ccccc32)cc1,18.2,
CCCCCN(C)CCC(O)(P(=O)(O)O)P(=O)(O)O,5.18,
CC(C)NCC(O)COc1cccc2[nH]ccc12 (configuration not stated),2.32,
CC1(C)CCC2=C(O1)c1ccccc1C(=O)C2=O,,14.7 µM (active)
COc1ccc(Cc2nccc3cc(OC)c(OC)cc23)cc1OC,-96.7,

# Biological target: Atrial natriuretic peptide receptor 1 (Homo sapiens) (UniProt P16066)
# Assay: Natriuretic polypeptide receptor (hNpr1) antagonism - Pilot screen (AID 1347049; calls by dose curve;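 note: agonist-evoked cGMP luminescence read 20 min after hNppA addition; % is set by controls: 0 for no effect and ±100 for the full control effect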)
# Details: hNpr1 cells, antagonist mode cGMP read-out; series mostly up to 57.5 µM; activity change, negative = inhibition: at the top concentration
# In short: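 HEK293 cells expressing hNpr1 and GloSensor cGMP luciferase, 1500/well, loaded with 2% GloSensor reagent 2 h, compound 30 min at room temperature; luminescence read before and 20 min after 0.1 nM hNppA stimulation.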
# Chain of Atrial natriuretic peptide receptor 1 (Homo sapiens) (P16066 whole entry, looked up): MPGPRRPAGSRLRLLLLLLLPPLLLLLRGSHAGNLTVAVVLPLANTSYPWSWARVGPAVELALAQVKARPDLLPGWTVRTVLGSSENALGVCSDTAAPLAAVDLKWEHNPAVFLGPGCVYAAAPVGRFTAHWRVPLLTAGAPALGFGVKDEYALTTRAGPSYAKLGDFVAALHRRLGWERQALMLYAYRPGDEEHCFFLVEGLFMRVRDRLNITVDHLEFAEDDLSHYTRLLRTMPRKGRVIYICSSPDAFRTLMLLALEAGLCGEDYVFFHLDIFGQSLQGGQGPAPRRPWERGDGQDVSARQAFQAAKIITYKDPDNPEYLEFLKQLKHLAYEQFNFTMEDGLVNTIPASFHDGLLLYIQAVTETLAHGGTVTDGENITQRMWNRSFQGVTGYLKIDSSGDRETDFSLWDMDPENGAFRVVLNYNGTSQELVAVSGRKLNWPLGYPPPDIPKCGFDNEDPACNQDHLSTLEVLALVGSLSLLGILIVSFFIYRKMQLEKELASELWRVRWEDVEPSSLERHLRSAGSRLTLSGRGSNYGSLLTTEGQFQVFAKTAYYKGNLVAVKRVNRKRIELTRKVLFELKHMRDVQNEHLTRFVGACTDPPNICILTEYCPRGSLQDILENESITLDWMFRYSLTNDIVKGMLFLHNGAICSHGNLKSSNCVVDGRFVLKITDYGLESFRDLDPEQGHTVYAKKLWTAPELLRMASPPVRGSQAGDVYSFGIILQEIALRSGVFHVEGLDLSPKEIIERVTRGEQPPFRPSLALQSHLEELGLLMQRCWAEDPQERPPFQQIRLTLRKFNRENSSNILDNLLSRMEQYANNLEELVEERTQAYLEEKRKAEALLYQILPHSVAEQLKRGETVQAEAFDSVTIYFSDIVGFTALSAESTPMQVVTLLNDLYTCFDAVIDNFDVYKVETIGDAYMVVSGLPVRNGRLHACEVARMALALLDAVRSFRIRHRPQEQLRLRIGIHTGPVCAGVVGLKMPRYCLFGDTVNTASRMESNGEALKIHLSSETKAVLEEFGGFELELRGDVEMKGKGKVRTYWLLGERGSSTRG
row,Structure (SMILES),"activity change, negative = inhibition [%]"
1,O=C1NCC2(CCN(CCc3ccccc3)CC2)O1,3.18
2,C[N+](C)(C)CCCCCC[N+](C)(C)C,5.3
3,Clc1ccc(C(c2ccc(Cl)cc2)n2cc[n+](CC(OCc3ccc(Cl)cc3Cl)c3ccc(Cl)cc3Cl)c2)cc1 (configuration not stated),-13
4,CC(=O)O[C@]1(C(C)=O)CC[C@H]2[C@@H]3C=C(Cl)C4=CC(=O)[C@@H]5C[C@@H]5[C@]4(C)[C@H]3CC[C@@]21C,-3.28
5,O=c1c(-c2ccc(O)cc2)coc2cc(O)ccc12,1.15
6,Clc1ccc(Cn2c(CN3CCCC3)nc3ccccc32)cc1,-3.7
7,CCCCCN(C)CCC(O)(P(=O)(O)O)P(=O)(O)O,7.74
8,CC(C)NCC(O)COc1cccc2[nH]ccc12 (configuration not stated),6.15
9,CC(C)OC(=O)C(C)(C)Oc1ccc(C(=O)c2ccc(Cl)cc2)cc1,7.68
10,CC1(C)CCC2=C(O1)c1ccccc1C(=O)C2=O,-28.3
11,CC/C(=C(\c1ccccc1)c1ccc(OCCN(C)C)cc1)c1ccccc1,11.6

# Biological target: Atrial natriuretic peptide receptor 2 (Homo sapiens) (UniProt P20594)
# Assay: Natriuretic polypeptide receptor (hNpr2) antagonism - Pilot subtype selectivity assay (AID 1347050; calls by dose curve; note: % is set by controls: 0 for no effect and ±100 for the full control effect)
# Details: NPR2-expressing cells, cGMP antagonist-mode read-out; series mostly up to 38.3 µM; activity change, negative = inhibition: at the top concentration
# In short: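 HEK293 cells expressing hNpr2 and a GloSensor cGMP luciferase sensor, 1500/well, preloaded 2 h with 2% GloSensor reagent, compound 30 min, then 1 nM hNppC for 20 min. Antagonism from luminescence after versus baseline pre-read; LOPAC in 1:5 titrations.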
# Chain of Atrial natriuretic peptide receptor 2 (Homo sapiens) (P20594 whole entry, looked up): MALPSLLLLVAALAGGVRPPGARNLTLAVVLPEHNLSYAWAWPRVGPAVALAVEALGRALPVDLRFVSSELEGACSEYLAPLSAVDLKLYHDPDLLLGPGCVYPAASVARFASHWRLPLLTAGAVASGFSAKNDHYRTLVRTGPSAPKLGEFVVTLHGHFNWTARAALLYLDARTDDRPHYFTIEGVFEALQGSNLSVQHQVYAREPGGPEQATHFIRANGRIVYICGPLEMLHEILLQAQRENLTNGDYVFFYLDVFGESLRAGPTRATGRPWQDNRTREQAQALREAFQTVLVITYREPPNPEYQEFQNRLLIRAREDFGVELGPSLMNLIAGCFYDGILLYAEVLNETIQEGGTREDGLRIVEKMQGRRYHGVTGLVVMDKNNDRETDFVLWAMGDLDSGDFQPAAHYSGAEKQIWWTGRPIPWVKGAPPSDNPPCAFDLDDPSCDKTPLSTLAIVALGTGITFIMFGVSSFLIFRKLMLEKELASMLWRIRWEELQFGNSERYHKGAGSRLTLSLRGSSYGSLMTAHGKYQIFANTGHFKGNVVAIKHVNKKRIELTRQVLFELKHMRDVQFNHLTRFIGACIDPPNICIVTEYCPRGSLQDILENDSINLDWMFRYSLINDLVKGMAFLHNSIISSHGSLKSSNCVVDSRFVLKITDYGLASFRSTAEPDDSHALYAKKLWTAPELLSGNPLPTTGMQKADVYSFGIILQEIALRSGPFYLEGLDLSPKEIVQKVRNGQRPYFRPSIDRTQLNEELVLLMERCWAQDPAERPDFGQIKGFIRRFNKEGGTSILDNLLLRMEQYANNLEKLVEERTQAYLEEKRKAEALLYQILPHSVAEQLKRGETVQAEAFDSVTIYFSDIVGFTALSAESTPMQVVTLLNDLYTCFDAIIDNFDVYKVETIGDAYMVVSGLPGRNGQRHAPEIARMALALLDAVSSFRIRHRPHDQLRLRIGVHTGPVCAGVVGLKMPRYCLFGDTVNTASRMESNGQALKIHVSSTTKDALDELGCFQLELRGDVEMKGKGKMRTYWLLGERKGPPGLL
Structure (SMILES),"activity change, negative = inhibition [%]",outcome
O=C1NCC2(CCN(CCc3ccccc3)CC2)O1,5.74,
C[N+](C)(C)CCCCCC[N+](C)(C)C,,inactive
Clc1ccc(C(c2ccc(Cl)cc2)n2cc[n+](CC(OCc3ccc(Cl)cc3Cl)c3ccc(Cl)cc3Cl)c2)cc1 (configuration not stated),-1.05,
CC(=O)O[C@]1(C(C)=O)CC[C@H]2[C@@H]3C=C(Cl)C4=CC(=O)[C@@H]5C[C@@H]5[C@]4(C)[C@H]3CC[C@@]21C,-14.8,
O=c1c(-c2ccc(O)cc2)coc2cc(O)ccc12,-4.29,
CCCCCN(C)CCC(O)(P(=O)(O)O)P(=O)(O)O,6.97,
CC(C)NCC(O)COc1cccc2[nH]ccc12 (configuration not stated),7.31,
CC(C)OC(=O)C(C)(C)Oc1ccc(C(=O)c2ccc(Cl)cc2)cc1,-1.72,
CC/C(=C(\c1ccccc1)c1ccc(OCCN(C)C)cc1)c1ccccc1,-0.999,
CC(C)(C)c1ccc(C(O)CCCN2CCC(C(O)(c3ccccc3)c3ccccc3)CC2)cc1 (configuration not stated),-2.27,

# Tested on: not listed separately
# Assay: NS1 protein of Zika virus - qHTS assay to identify small molecule inhibitors in human HEK 293 cells (AID 1347053); note: nearly all actives have a fitted effect of over 55% in size; note: potency is the fitted concentration of half-maximal effect;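 for activity change, negative = inhibition: plate controls were infected untreated cells for no effect and uninfected cells for full effect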
# Details: HEK293 ZIKV MR766 infection, NS1 TR-FRET, 24 h; series mostly up to 46.1 µM; activity change, negative = inhibition: at the top concentration
# In short: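 HEK 293; 20 h pre-culture, 37 C/5% CO2; cpd 1 h pre-infection; ZIKV MR766, MOI = 0.5, 24 h, 37 C; TR-FRET NS1 readout (two anti-NS1 Abs); norm. to no-virus vs infected.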
Structure (SMILES),"activity change, negative = inhibition [%]",Potency
N[C@@]1(C(=O)O)CS(=O)(=O)[C@H]2[C@H](C(=O)O)[C@H]21,-4.41,
O=C1NCC2(CCN(CCc3ccccc3)CC2)O1,,inactive
C[N+](C)(C)CCCCCC[N+](C)(C)C,,inactive
CC(=Cc1ccccc1)C=C1SC(=S)N(CC(=O)O)C1=O,3.83,
Cc1c[nH]c(C=C2C(=O)Nc3ccccc32)c1CCC(=O)O,10.3,
O=c1c(-c2ccc(O)cc2)coc2cc(O)ccc12,,inactive
Clc1ccc(Cn2c(CN3CCCC3)nc3ccccc32)cc1,,inactive
CC1(C)O[C@H]2C[C@@H]3[C@H]4CCC5=CC(=O)C=C[C@]5(C)[C@@]4(F)[C@@H](O)C[C@]3(C)[C@]2(C(=O)CO)O1,0.922,
C[N+]1(C)[C@@H]2CC(OC(=O)[C@H](CO)c3ccccc3)C[C@H]1[C@H]1O[C@@H]12 (some centres not stated),-3.22,
COc1cc(NC(=O)c2ccc(-c3ccc(Cl)cc3)o2)cc(OC)c1,-1.67,
CN[C@@H](C)C(=O)N[C@H]1CN(C(=O)CC(C)C)CC[C@H]2CC[C@@H](C(=O)NC(c3ccccc3)c3ccccc3)N2C1=O,-8.25,
O=C1NC(=O)C(=Cc2ccc3c(c2)OC(F)(F)O3)S1,12.5,
COc1ccc2cccc(CCNC(C)=O)c2c1,-2.61,
CC(C)NCC(O)COc1cccc2[nH]ccc12 (configuration not stated),,inactive
CC(=O)Nc1ccc([C@H](C)C(=O)Nc2ncc(C(C)C)s2)cc1,,3.72 µM (active)
CCC(CC)[C@H](NC(C)=O)[C@@H]1[C@H](O)[C@@H](C(=O)O)C[C@@H]1N=C(N)N,-9,
CC=CC(=O)N(CC)c1ccccc1C,-4.59,

Structure (SMILES),"activity change, negative = inhibition [%]",Potency
COC1CCC(N(C(=O)C2CCC(C)CC2)c2cc(C3=CCCCC3)sc2C(=O)O)CC1 (configuration not stated),2.99,
C[C@]12CCC3c4ccc(O)cc4CCC3C1CCC2=O (some centres not stated),2.43,
CC(C)n1nc(-c2ccc3oc(N)nc3c2)c2c(N)ncnc21,,0.0209 µM (active)
COCCOC(=O)C1=C(C)NC2=C(C(=O)CC(c3ccccc3OC)C2)C1c1cccc(O)c1 (configuration not stated),1.45,
COc1ccc(-c2coc3cc(O)ccc3c2=O)cc1,3.27,
Cn1cc(C=C2C(=O)Nc3cccnc32)c2ccccc21,4.3,
CC(C)C(=O)Oc1ccc(CO)cc1[C@H](CCN(C(C)C)C(C)C)c1ccccc1,-0.448,
CON=C(C(=O)N[C@@H]1C(=O)N2C(C(=O)OCOC(=O)C(C)(C)C)=C(C=Cc3scnc3C)CS[C@H]12)c1csc(N)n1,21,
COc1ccc2c(Oc3ccc(NC(=O)c4c(C)n(CC(C)(C)O)n(-c5ccccc5)c4=O)nc3)ccnc2c1,-1.64,
CC1(C)CCC2=C(O1)c1ccccc1C(=O)C2=O,,inactive
C[C@@H](O)[C@H]1C(=O)N2C(C(=O)O)=C(S[C@@H]3CN[C@H](C(=O)N(C)C)C3)[C@H](C)[C@H]12,,inactive
CCc1ccc(C=C2SC(=S)NC2=O)cc1,-1.55,
C[C@]12CC[C@@H]3c4ccc(O)cc4C[C@@H](CCCCCCCCCS(=O)CCCC(F)(F)C(F)(F)F)[C@H]3[C@H]1CC[C@H]2O (some centres not stated),4.26,
CC(C)(C)OC(=O)N[C@H]1CCCCCC=C[C@@H]2C[C@@]2(C(=O)NS(=O)(=O)C2CC2)NC(=O)[C@@H]2C[C@@H](OC(=O)N3Cc4cccc(F)c4C3)CN2C1=O,-9.54,
CC/C(=C(\c1ccccc1)c1ccc(OCCN(C)C)cc1)c1ccccc1,34.4,
CC(C)(C)c1ccc(C(O)CCCN2CCC(C(O)(c3ccccc3)c3ccccc3)CC2)cc1 (configuration not stated),,inactive

# — PubChem BioAssay (NCATS)
